Screening results from PubChem.
Eya2 inh: qHTS Assay for Inhibitors of the Phosphatase Activity of Eya2 | Potency, µM (highest dose often 76.9 µM), for inactives: at the top dose activity, negative = inhibition, most hits filed as inhibitors | Protein phosphatase EYA2 (Homo sapiens), O00167 | AID 488837, 2010 | 330,000 tested, 0.006% active | recombinant Eya2, OMFP fluorescence dephosphorylation (OMFP is methylfluorescein phosphate)
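Eya2 (0.2 uM) preincubated 10 min at ambient with compound, then OMFP substrate added at 50 uM; 10 min reaction in 50 mM HEPES pH 7.5, 50 mM NaCl, 5 uM MgCl2, 0.05% BSA, 1 mM DTT. Fluorescence read at Ex 485/Em 525 nm.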
TrxR1 substrate: qHTS Assay for Substrates of Mammalian Selenoprotein Thioredoxin Reductase 1 (TrxR1): qHTS. Thioredoxin reductase 1, cytoplasmic (Rattus norvegicus), O89049. purified TrxR1 substrate turnover, NADPH consumption readout. Potency, µM (top dose mostly 114 µM), for inactives: at the top dose activity change, negative = substrate turnover. 390,000 tested, 0.01% active. AID 588456, 2011; note: nearly all actives have a fitted effect of over 50% in size
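Rat TrxR1, dispensed at 90 nM, was prereduced with 400 uM NADPH (final) for 5 min at ~22 deg C, then incubated with compound 15 min before 400 uM selenite. A first-read NADPH fluorescence drop versus no-compound background flagged substrates.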
USP2a block: qHTS Assay for Inhibitors of Ubiquitin-specific Protease USP2a Using CHOP2 as the Reporter | Potency, µM (top dose mostly 38.3 µM), for inactives: top-dose activity change, negative = inhibition, actives largely listed as inhibitors | AID 463254, 2010 | Ubiquitin carboxyl-terminal hydrolase 2 (Homo sapiens), O75604 | USP2 core, Ub-CHOP2 coupled fluorogenic reporter, 485/531 | 330,000 tested, 0.01% active;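 note: plate controls were DMSO wells for no effect and full inhibition by NEM control for full effect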
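USP2 core (10nM final) preincubated 30min RT with compound in 20mM Tris-HCl pH 8.0, 2mM CaCl2, 2mM beta-mercaptoethanol, 0.05% CHAPS; 25nM Ub-CHOP2 plus 25nM reporter substrate added, fluorescence (Ex485/Em531) read after 60min.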
RGS4 inh: Inhibitors of Regulator of G Protein Signaling (RGS) 4: qHTS; Regulator of G-protein signaling 4 (Homo sapiens), P49798; Transcreener GDP fluorescence polarization, RGS4-accelerated GTP hydrolysis; Potency, µM (series often up to 114 µM), for the others: at the highest dose activity change, negative = inhibition, hits mostly inhibitors; 390,000 tested, 0.039% active; note: nearly all actives have a fitted effect of over 75% in size
Target sequence (P49798 whole entry, looked up): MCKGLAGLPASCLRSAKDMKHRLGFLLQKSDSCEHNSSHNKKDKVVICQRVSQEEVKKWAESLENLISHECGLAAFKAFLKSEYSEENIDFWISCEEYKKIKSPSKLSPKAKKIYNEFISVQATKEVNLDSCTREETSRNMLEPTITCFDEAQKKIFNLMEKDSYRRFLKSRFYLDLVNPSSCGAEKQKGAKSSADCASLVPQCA
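MLSMR compounds (23 nl, pin-transferred) preincubated 10 min at room temperature with a 500nM (2x) first reagent, then RGS4 at 900nM (2x) plus Transcreener GDP mix added; fluorescence polarization (620/688 nm) read before and after 90 min at 30 °C.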
GALK inh: qHTS Assay for Inhibitors of Human Galactokinase (GALK); P51570; Potency, µM (titrated, usually from 57.5 µM), for the others: top-dose activity change, negative = inhibition, actives largely listed as inhibitors; Purified GALK, Kinase-Glo residual ATP luminescence; 270,000 tested, 0.007% active
Target sequence (P51570 whole entry, looked up): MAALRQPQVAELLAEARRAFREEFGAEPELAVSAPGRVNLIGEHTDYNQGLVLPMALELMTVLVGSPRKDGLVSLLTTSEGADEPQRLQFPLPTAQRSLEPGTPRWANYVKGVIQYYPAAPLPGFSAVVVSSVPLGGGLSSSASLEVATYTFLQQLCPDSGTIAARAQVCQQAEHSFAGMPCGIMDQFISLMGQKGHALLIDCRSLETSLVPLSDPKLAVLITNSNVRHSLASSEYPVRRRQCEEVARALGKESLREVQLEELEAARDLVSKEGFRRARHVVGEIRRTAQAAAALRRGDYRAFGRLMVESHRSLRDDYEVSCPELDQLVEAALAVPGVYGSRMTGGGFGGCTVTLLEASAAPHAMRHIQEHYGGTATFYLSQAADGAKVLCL
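Human GALK (5 nM) with 35 uM ATP and 100 uM galactose in 20 mM HEPES pH 8.0, 5 mM MgCl2, 60 mM NaCl, 1 mM DTT, 0.01% BSA. After 1 h at room temperature, leftover ATP was read by Kinase-Glo Plus luminescence.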
rTrxR1 inhibitor: qHTS Assay for Inhibitors of Mammalian Selenoprotein Thioredoxin Reductase 1 (TrxR1): qHTS | Thioredoxin reductase 1, cytoplasmic (Rattus norvegicus), O89049 | recombinant rTrxR1, NADPH fluorescence consumption, selenite substrate | Potency, µM (series often up to 114 µM), inactives show at the highest dose activity change, negative = inhibition, actives largely listed as inhibitors | 390,000 tested, 1% active | AID 588453, 2011; note: nearly all actives have a fitted effect of over 65% in size
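Rat TrxR1 (90 nM in the dispensed reagent) was pre-reduced with 400 uM NADPH for 5 min at room temperature, then incubated with compound for 15 min. After 400 uM selenite was added, NADPH fluorescence (Ex 340/Em 450 nm) was followed for 8 min.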
* marks the source's active call; other numbers are inactive results; ? = inconclusive; / = no result given; ! = not confirmed by another sample; [ ] = dose if it differs, or a comment. Shown are actives, neighbours in structure and some others; about 1% of the full set was active somewhere. Calls come from the whole dose curve; as a rule, active = well fitted curve in the direction sought with a large enough effect; inconclusive = small, poorly fitted or top-dose-only effect, or another doubt; inactive = no such curve, though single readings can be large; an effect the other way counts as inactive or inconclusive. Unless noted, % is set by controls: 0 for no effect and ±100 for the full control effect; potency is the fitted concentration of half-maximal effect.

SMILES | Eya2 inh | TrxR1 substrate | USP2a block | RGS4 inh | GALK inh | rTrxR1 inhibitor
CC(=O)Oc1cccc(N2C(=O)C3C4C=CC(C4=C(C)C)C3C2=O)c1 (stereo not drawn) | -2.0% | 1.3% | 2.0% | -47.2%[56.9 µM] | 0.0% | 39.8µM*
Cc1ccnc(NC(c2ccccc2F)c2ccc3cccnc3c2O)c1 (stereo not drawn) | / | -2.1% | / | -13.6% | / | ?
O=C(COC(=O)c1nc(Cl)c(Cl)c(Cl)c1Cl)NCc1ccccc1 | 14.0% | -7.5% | -0.5% | 0.0% | / | 44.7µM*
O=C(Cc1ccccc1Nc1c(Cl)cccc1Cl)OCO/N=[N+](\[O-])N1CCCC1 | / | -3.5% | / | -41.2% | / | -24.1%
COc1ccc(C(=O)CSc2nnc(-c3ccco3)n2CC2CCCO2)cc1 (stereo not drawn) | 10.2% | -5.7% | 3.2% | 21.7% | 0.9% | ?
COC(=O)CNC(=O)C1Nc2ccccc2C2C=CCC12 (stereo not drawn) | / | 4.2%[57.1 µM] | / | ? | / | 8.91µM*
O=C(CSc1nnc(-c2ccco2)n1CC1CCCO1)c1ccc(F)cc1 (stereo not drawn) | 17.4% | -0.8% | -6.3% | -27.4%[11.4 µM] | 1.3% | 15.8µM*
CCOC(=O)C1Nc2ccc(Br)cc2C2C=CCC12 (stereo not drawn) | -1.9% | -2.1% | -0.9% | ? | -0.1% | 31.6µM*
Cc1ccc(OCCNC(=O)/C=C/c2ccco2)cc1C | -21.0% | 3.8% | -0.9% | -40.5% | 0.6% | 11.2µM*
O=C(Nc1ccccc1)C1=C(c2ccccc2)S(=O)(=O)CCS1(=O)=O | 15.5% | -0.6% | 0.4% | ? | -1.5% | 0.224µM*
O=c1[nH]c2c(s1)C(c1ccco1)C1C3CCC(C3)C1S2 (stereo not drawn) | 18.3% | -9.7% | -1.3% | -46.3% | -0.2% | 44.7µM*
Cc1cc2nccc(/C=C/c3ccc(N(C)C)cc3)c2cc1C | / | -11.1% | / | / | / | -13.8%
C=CCn1c(SCC(=O)N2c3ccccc3Sc3ccccc32)nnc1-c1ccco1 | -2.2% | 5.5%[57.1 µM] | -0.2% | -25.2% | -0.6% | -2.9%[57.1 µM]
O=C(CSc1ccc(-c2ccco2)nn1)NCc1ccc(F)cc1 | 2.2% | 7.2% | -0.4% | -51.2% | 0.1% | 50.1µM*
CC(=O)ON(C(C)=O)c1ccc(/C=C2/C=Cc3ccccc32)cc1 | / | -2.0% | / | / | / | ?
COc1ccc(C(Nc2cc(C)ccn2)c2ccc3ccc(C)nc3c2O)cc1 (stereo not drawn) | 6.7% | 3.0% | 2.3% | ? | -0.5% | 14.1µM*
Cc1nn(-c2ccccc2)c2nc(-c3ccncc3)cc(C(=O)NCc3ccco3)c12 | -1.9% | 0.8% | -1.8% | -70.5%[56.9 µM] | 0.4% | 50.1µM*
CCN(CC)c1ccc(/C=C/C2=C3C=CC=CC3NC=C2)cc1 (stereo not drawn) | / | -2.9% | / | / | / | 11.8%
Cc1cc(C)cc(NC(=O)c2cc(C)nc3c2c(C)nn3-c2ccccc2)c1 | / | 41.5% | / | 2.8% | / | 79.4µM*
Cc1ccc(N2C(=O)C3C4C=CC(CNC(=S)Nc5cccc(Cl)c5)(O4)C3C2=O)cc1 (stereo not drawn) | -2.8% | -14.2% | 2.8% | ? | 0.0% | 7.94µM*
CC(=O)N(C)C1=C(N2CCOCC2)C(=O)c2ccccc2C1=O | 0.3% | -13.7% | 1.4% | -20.2% | 0.8% | -16.0%
Cc1cc(C)cc(NC(=O)CSc2ccc(-c3ccco3)nn2)c1 | -4.7% | 9.7%[57.1 µM] | 0.3% | 11.2% | 0.0% | -59.1%
Cc1ccc(NC(=S)N/C(=N/S(=O)(=O)c2ccccc2)c2ccccc2)cc1 | 1.4% | -9.2% | 2.8% | ? | -2.1% | 6.31µM*
COc1cc(NS(=O)(=O)c2ccc(-c3cc(C)no3)cc2)cc(OC)c1 | / | -1.4% | / | ? | / | 13.1%
O=C1CCC[C@@H]2C[C@@]3(C[C@@H]4CCN1[C@H]24)Nc1cc([N+](=O)[O-])ccc1NC3=NCc1ccccc1 | / | -17.0% | / | / | / | -15.7%
SMILES | Eya2 inh | TrxR1 substrate | USP2a block | RGS4 inh | GALK inh | rTrxR1 inhibitor
CN1CCN(c2ccc(-c3cc(O)c4ncccc4c3)cc2)CC1 | -17.4% | / | -1.6% | / | / | /
CC(=O)N(C)C1=C(O)c2ccccc2C(=O)C1=O | -0.5% | -11.0% | -0.8% | 2.9% | -1.4% | -19.9%
Cc1ccc(N2C(=O)C3C4C=CC(CNC(=S)N5CCN(c6ccccn6)CC5)(O4)C3C2=O)cc1 (stereo not drawn) | 0.2% | 4.8% | -3.2% | ? | 11.1% | 11.2µM*
N#C/C(=C/c1ccc(N2CCOCC2)o1)c1ccc(Br)cc1 | 9.2% | -17.2% | 1.4% | ? | -5.7% | 11.2µM*
COc1ccc(-c2csc(N(CCCN(C)C)C(=O)c3ccccc3Cl)n2)cc1 | / | 4.2% | / | -16.9% | / | 8.9%
O=C(OC1CCCCC1)c1ccc2c(c1)C1C=CCC1C(C(=O)O)N2 (stereo not drawn) | 5.1% | / | -1.4% | / | -0.9% | /
CC(=O)N(C1=C(N2CCOCC2)C(=O)c2ccccc2C1=O)c1ccc(C(=O)O)cc1 | 11.3% | -3.9% | 0.5% | -14.8% | 1.4% | 7.94µM*
COc1ccc(NC(=O)c2c(NCc3sccc3C)sc3c2CCCCC3)c(OC)c1 | / | -2.4%[57.1 µM] | / | ? | / | 17.8µM*
Cc1ncnc2nc[nH]c12 | / | 6.3% | / | / | / | 23.3%
COc1ccc(-c2csc(N(CCCN(C)C)C(=O)c3ccccc3C)n2)cc1 | 50.1µM* | -0.2% | -25.0% | -7.9% | -6.1% | 15.6%
Oc1ccc(NCc2ccccc2OCc2ccccc2F)cc1 | 7.7% | -2.1% | -1.5% | ? | 4.2% | ?
